Six1-Eya2 blk: qHTS Assay for Inhibitors of the Six1/Eya2 Interaction. Homeobox protein SIX1 (Homo sapiens) + Protein phosphatase EYA2 (Homo sapiens), …. AlphaScreen GST-Six1/His-Eya2 binding, biochemical; active compounds read low. activity change, % (test concentration not listed). 360,000 tested, 0.56% active. AID 651725, 2012; in the data active means activity change below about -65%; inconclusive means mostly about -30% to -63%; further: on the % scale 0 is the no-effect control and ±100 the full control effect
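Homogeneous AlphaScreen proximity assay pairing GST-Six1 with His-tagged Eya2 (added as 5X mix: 250 nM and 500 nM) in 50 mM Tris pH 8.0, 300 mM NaCl, 1 mM TCEP. Glutathione donor and nickel acceptor beads; 1 h, 37 °C, dark.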
CtBP-E1A inh: qHTS Assay for Inhibitors of the CtBP/E1A Interaction; CtBP / adenovirus E1A interaction (AlphaScreen); AlphaScreen GST-E1A/His-CtBP binding, 1536-well; active compounds read low; activity change, % (concentration not given with the values); 340,000 tested, 0.49% active; AID 651724, 2012; in the data active means activity change below about -65%; inconclusive means mostly about -30% to -63%; further: on the % scale 0 is the no-effect control and ±100 the full control effect
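AlphaScreen with 125 nM GST-E1A and 125 nM His-CtBP (5X stocks) in Tris pH 8.0, 300 mM NaCl, BSA, Tween 20, TCEP. Compounds preincubated 2 h at 37 deg C, then glutathione donor/nickel acceptor beads added for 1 h at 37 deg C in dark.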
HP1b chromo inh: HTS for Inhibitors of HP1-beta Chromodomain Interactions with Methylated Histone Tails | AlphaScreen HP1-beta / biotin-H3K9me3 peptide binding | Potency, µM (doses to about 114 µM), inactives show at the highest dose activity change, negative = inhibition, actives largely listed as inhibitors | 390,000 tested, 0.56% active | AID 540317, 2011; further: potency means the concentration at half of the fitted maximal effect; nearly all actives have a fitted effect of over 70% in size
Target sequence (P83916 whole entry, looked up): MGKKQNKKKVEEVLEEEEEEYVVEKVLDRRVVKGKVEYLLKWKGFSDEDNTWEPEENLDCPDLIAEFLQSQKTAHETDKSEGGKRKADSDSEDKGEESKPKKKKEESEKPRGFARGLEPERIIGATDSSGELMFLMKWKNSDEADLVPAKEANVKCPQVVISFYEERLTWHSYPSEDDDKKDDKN
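HP1-beta protein (50 nM final) preincubated 30 min at room temperature with biotinylated H3(1-18)K9me3 peptide (50 nM) in PBS pH 7.4, 0.01% Tween-20, then compound added for 30 min. AlphaScreen streptavidin donor/nickel chelate acceptor beads (10 ug/mL final), 30 min dark, luminescence read.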
BAZ2B inh: qHTS Assay for Inhibitors of BAZ2B. 360,000 tested, 4.4% active. Bromodomain adjacent to zinc finger domain protein 2B (Homo sapiens), Q9UIF8. AID 504333, 2011. Potency, µM (series often up to 114 µM), inactives show at the top dose activity change, negative = inhibition, most hits filed as inhibitors. AlphaScreen BAZ2B-H3K14Ac peptide displacement; further: potency means the concentration at half of the fitted maximal effect; on the % scale 0 is the no-effect control and ±100 the full control effect; nearly all actives have a fitted effect of over 60% in size
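AlphaScreen luminescence quantifies BAZ2B engagement of H3K14Ac peptide; the protein and biotinylated peptide are both at 50 nM final, buffer PBS pH 7.4 with 0.01% Tween-20, all steps at room temperature.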
JMJD2A Tudor inh: qHTS Assay for Inhibitors of JMJD2A-Tudor Domain; Lysine-specific demethylase 4A (Homo sapiens), O75164; 390,000 tested, 4.4% active; AlphaScreen JMJD2A-Tudor / H3K4me3 peptide binding; AID 504339, 2011; Potency, µM (highest dose often 114 µM), for inactives: top-dose activity change, negative = inhibition, hits mostly inhibitors; further: potency means the concentration at half of the fitted maximal effect; on the % scale 0 is the no-effect control and ±100 the full control effect; nearly all actives have a fitted effect of over 50% in size
G9a inh: qHTS Assay for Inhibitors of Histone Lysine Methyltransferase G9a | Potency, µM (titrated, usually from 102 µM), for the others: top-dose activity, negative = inhibition, usual class: inhibitors | AID 504332, 2011 | G9a H3K9 monomethylation, AlphaScreen, 2 h | Histone-lysine N-methyltransferase EHMT2 (Homo sapiens), Q96KQ7 | 350,000 tested, 8.8% active; further: potency means the concentration at half of the fitted maximal effect; on the % scale 0 is the no-effect control and ±100 the full control effect; nearly all actives have a fitted effect of over 75% in size
Target sequence (Q96KQ7 913-1193 limits assumed): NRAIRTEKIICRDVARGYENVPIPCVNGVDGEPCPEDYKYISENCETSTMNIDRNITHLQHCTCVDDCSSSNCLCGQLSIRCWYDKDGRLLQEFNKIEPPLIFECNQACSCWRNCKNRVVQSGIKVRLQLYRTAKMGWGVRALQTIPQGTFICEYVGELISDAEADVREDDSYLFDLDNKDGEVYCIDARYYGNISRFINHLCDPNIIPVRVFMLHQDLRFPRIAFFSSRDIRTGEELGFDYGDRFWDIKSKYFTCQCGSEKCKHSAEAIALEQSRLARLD
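Enzyme 20 nM + cpd, 15 min RT; add b-H3K9 pep 500 nM / SAM 20 uM; 2 h RT; anti-H3K9me1 Ab 0.5 ug/mL + SA donor / anti-rabbit acceptor beads 20 ug/mL each, 10 min; AlphaScreen read.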
* hit, by the source's call; ? = inconclusive; · = no result given; [ ] = dose if it differs, or a comment. Hits are enriched below; roughly 10% of the tested compounds scored in any of these assays. Unless noted, the call rests on the fitted dose curve; in most records, active means well fitted inhibition curve with a large enough effect; inconclusive means small, poorly fitted or top-dose-only effect; inactive means no such curve, though single readings can be large or run the other way.

SMILES	Six1-Eya2 blk	CtBP-E1A inh	HP1b chromo inh	BAZ2B inh	JMJD2A Tudor inh	G9a inh
COc1cccc(/C=C2\SC(=S)N(C(C)C(=O)NC3C=CS(=O)(=O)C3)C2=O)c1 (stereo unspecified)	-4	-19	-19%	40µM*	?	?
COc1ccc(N2CCN(C(=O)COC(=O)c3ccc(CSC)o3)CC2)cc1	-28	-25	-8%	?	-36%	16µM*
Cc1nc2c(C)cccn2c1/C(O)=C1\C(=O)C(=O)N(CCN(C)C)C1c1ccccc1 (stereo unspecified)	3	5	14%	-1%	-5%	6%[12.7 µM]
CCc1ccc2c(c1)C(NC(C)=O)C(=O)N2CC (stereo unspecified)	-1	3	57%	5%	-16%	?
COc1cccc(/C=C/C(=O)OCC(=O)c2ccccc2)c1OC	8	·	101%	·	24%	·
CC(=O)Nc1cccc(C(=O)OCC(=O)c2ccc(S(=O)(=O)N3CCCCC3)cc2)c1	-2	-1	62%	-4%	-16%	-32%
Cc1ccc(S(=O)(=O)Nc2ccc(S(=O)(=O)Nc3cc(C)nc(C)n3)cc2)cc1	19	·	41%	?	1%	10µM*
CCOc1ccc(CN(C)CC(=O)NCc2ccccc2Cl)cc1	-11	4	11%	25%	-7%	4%
CCCCC(=O)Nc1ccc(C(=O)OCc2cc(=O)n3nc(C4CC4)sc3n2)cc1	·	·	23%	2%	-22%	51%[59 µM]
C=CC(c1ccccc1)C(C(=O)c1ccccc1)N(C)C (stereo unspecified)	-7	-6	15%	-22%	-28%	-15%
CCOC(=O)c1ccc(Nc2nc(C(=O)OCC)nc3ccccc23)cc1	-79*	-90*	61%	-2%	-12%	-5%[59 µM]
CN1c2cccc3cccc(c23)N(C)C1c1cccs1	-16	-8	?	?	-25%	16µM*
S=c1[nH]nc(COc2ccccc2)n1/N=C/c1ccncc1	7	·	29%	-25%	25µM*	?
COc1cccc(C(=O)NCCS(=O)(=O)NCc2cccs2)c1	12	-15	9%	-6%	-2%	35µM*
CC(c1ccccc1)N1C(=O)CC(Sc2ncccc2C(=O)O)C1=O (stereo unspecified)	1	8	32%	3%	-16%	22µM*
Cc1ccnc2nc(C(=O)OCC(=O)c3ccc(Cl)cc3)nn12	-1	·	19%	0%	-14%	9%[12.7 µM]
CN(C)c1ccc(CNc2nc(-c3ccco3)nn2C(=O)c2cccc([N+](=O)[O-])c2)cc1	·	·	?	35µM*	45µM*	7.9µM*
Cc1ccc2cc(/C=N/NC(=O)c3ccc(F)cc3)c(Cl)nc2c1	0	3	13%	-8%	-20%	67%[59 µM]
COc1ccc(S(=O)(=O)N(C)C[C@H]2Oc3ccc(NC(=O)Cc4cn(C)c5ccccc45)cc3C(=O)N([C@@H](C)CO)C[C@@H]2C)cc1	-8	-7	29%	·	-27%	·
COCCn1nnnc1C(c1ccccc1)N1CCN(c2ccccc2)CC1 (stereo unspecified)	-1	1	13%	50µM*	?	?
Cc1ccc(C)c(-n2cc(CN3CCNC(=O)CC3)c(-c3ccccc3)n2)c1	9	-17	23%	-30%	-20%	?
COc1ccccc1-n1c([S-])c(C(=O)Nc2ccccc2C(F)(F)F)[n+]2ccc(C(=O)NCCO)cc12	-7	0	?	-19%	?	20µM*
COc1cc(/C=C/CNC[C@H]2O[C@@H](n3cnc4c(N)ncnc43)[C@H](O)[C@@H]2O)ccc1O	-4	3	·	·	·	·
CNc1nc(-c2c[nH]c3ccccc23)cs1	90	93	?	35µM*	18µM*	35µM*
CC(=O)Nc1cccc2cc(S(=O)(=O)O)ccc12	-4	7	·	·	·	·
Cc1ccc(NC(=S)Nc2cccc3cnccc23)cc1	-8	·	-7%	?	-27%	35µM*
CC(=O)C1=C(C)NC(SCC(=O)c2cc(Cl)ccc2Cl)=C(C#N)C1c1ccco1 (stereo unspecified)	-14	-1	-3%	2%	?	32µM*
